Measurements as given in PubChem BioAssay AID2590 (National Center for Advancing Translational Sciences (NCATS), 2010).
Where “and” joins values, the source holds several entries; their conditions need not be identical. Identical values can stand only once. Inconclusive results are not listed. Values without a mark were called inactive. Calls of active or inactive are those of the source. Calls follow the shape of the dose curve; as a rule, active = well fitted curve in the direction sought with a large enough effect; inconclusive = small, poorly fitted or top-dose-only effect, or another doubt; inactive = no such curve, though single readings can be large or run the other way.

The compounds below were run against Lysosomal acid glucosylceramidase (Homo sapiens) (UniProt P04062) (assay: qHTS Assay for Inhibitors and Activators of N370S glucocerebrosidase as a Potential Chaperone Treatment of Gaucher Disease: Primary Screen Confirmation). Conditions: N370S glucocerebrosidase enzyme activity, fluorogenic substrate; series mostly up to 54 µM; activity change, negative = inhibition: at the top concentration.
In short: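 Patient-spleen homogenate carrying N370S GC (27 ug) in pH 5.0 citrate buffer with 0.01% Tween-20, 1 mM 4-methylumbelliferyl-beta-glucoside, 40 min at 37C; fluorescence 365/440 nm after NaOH/glycine stop; AC50 from Hill fits.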
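For Potency in this document: enzyme source is Gaucher patient spleen homogenate not purified recombinant protein.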
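For activity change, negative = inhibition in this document: 0% = enzyme with DMSO and -100% = no enzyme basal signal.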
Potency is read from the fitted curve at half-maximal effect.

Sequence of Lysosomal acid glucosylceramidase (Homo sapiens) (P04062 whole entry N409S): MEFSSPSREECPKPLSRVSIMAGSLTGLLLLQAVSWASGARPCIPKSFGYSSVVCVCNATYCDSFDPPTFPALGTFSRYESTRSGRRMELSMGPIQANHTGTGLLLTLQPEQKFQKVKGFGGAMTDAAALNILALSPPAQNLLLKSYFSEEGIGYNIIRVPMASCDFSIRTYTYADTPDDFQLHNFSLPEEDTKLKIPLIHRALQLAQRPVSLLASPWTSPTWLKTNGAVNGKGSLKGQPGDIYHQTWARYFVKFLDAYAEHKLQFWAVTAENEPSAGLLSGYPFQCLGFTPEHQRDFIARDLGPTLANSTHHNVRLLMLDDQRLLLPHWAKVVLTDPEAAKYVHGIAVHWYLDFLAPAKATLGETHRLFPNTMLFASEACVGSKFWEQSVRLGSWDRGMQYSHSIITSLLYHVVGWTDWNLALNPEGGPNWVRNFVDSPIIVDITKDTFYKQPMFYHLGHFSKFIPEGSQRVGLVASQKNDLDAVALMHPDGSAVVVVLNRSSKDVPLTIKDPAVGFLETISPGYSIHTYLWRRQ

| SMILES | Potency | activity change, negative = inhibition [%] |
| --- | --- | --- |
| N#Cc1cccc(S(=O)(=O)N2CCN(c3nc(-c4cccs4)nc4ccccc34)CC2)c1 | 2.01 µM (active) |  |
| N=c1c2c(-c3ccccc3)c(-c3ccccc3)n(Cc3ccco3)c2ncn1CCCn1ccnc1 | 12.6 µM (active) |  |
| COc1cccc(CN(C)c2nc(-c3cccs3)nc3ccccc23)c1 | 2.01 µM (active) |  |
| O=S(=O)(c1ccc(Br)cc1)N1CCN(c2nc(-c3cccs3)nc3ccccc23)CC1 | 1.3 µM (active) |  |
| O=S(=O)(c1ccccc1)N1CCN(c2nc(-c3cccs3)nc3ccccc23)CC1 | 1.46 µM (active) and 919 nM (active) |  |
| O=S(=O)(c1ccccc1C(F)(F)F)N1CCN(c2nc(-c3cccs3)nc3ccccc23)CC1 | 0.41 µM (active) |  |
| Cc1cc(C)nc(NC(=O)Cc2ccc(Cl)cc2)c1 |  | -22.5 |
| Cc1ccc(S(=O)(=O)N2CCN(c3nc(-c4ccco4)nc4ccccc34)CC2)cc1 | 1.01 µM (active) |  |
| O=C(c1ccccc1)N1CCN(c2nc(-c3cccs3)nc3ccccc23)CC1 | 1.42 µM (active) |  |
| CC(Nc1nc(-c2ccccc2F)nc2ccccc12)c1ccccc1 (centres undefined) | 3.66 µM (active) |  |
| NCCCN(Cc1ccc(Cl)c(Cl)c1)c1ccccn1 |  | -26.1 |
| CCOC(=O)c1ccc(S(=O)(=O)N2CCN(c3nc(-c4ccccc4)nc4ccccc34)CC2)cc1 | 5.17 µM (active) |  |
| Cc1ccc(S(=O)(=O)N2CCN(c3nc(-c4cccs4)nc4ncccc34)CC2)cc1 | 2.25 µM (active) |  |
| Cc1ccc(S(=O)(=O)N2CCN(c3nc(-c4cccs4)nc4c3ncn4COC(=O)C(C)(C)C)CC2)cc1 |  | -14.4 |
| O=S(=O)(c1cccc(Cl)c1)N1CCN(c2nc(-c3cccs3)nc3ccccc23)CC1 | 1.6 µM (active) and 1.79 µM (active) |  |
| O=S(=O)(c1cnc2ccccc2c1)N1CCN(c2nc(-c3cccs3)nc3ccccc23)CC1 | 0.897 µM (active) |  |
| N#Cc1ccc(S(=O)(=O)N2CCN(c3nc(-c4cccs4)nc4ccccc34)CC2)cc1 | 2.01 µM (active) |  |
| Cc1nc2nc(-c3ccccc3)cn2nc1C |  | 8.02 |
| O=S(=O)(c1ccc(F)cc1)N1CCN(c2nc(-c3cccc(Br)c3)nc3ccccc23)CC1 |  | -9.98 |
| O=S(=O)(c1ccccc1F)N1CCN(c2nc(-c3cccs3)nc3ccccc23)CC1 | 1.63 µM (active) |  |
| Cc1cc(C)n2ncc(C(=O)Nc3cccc(O)c3)c2n1 |  | -2.41 |
| O=S(=O)(c1cccs1)N1CCN(c2nc(-c3cccs3)nc3ccccc23)CC1 | 0.819 µM (active) |  |
| S=C(NCCCc1cnc[nH]1)NCCCN(CCc1ccc(Cl)cc1)c1ccc(Br)cn1 | 1.79 µM (active) |  |
| O=S(=O)(c1cccc(F)c1)N1CCN(c2nc(-c3cccs3)nc3ccccc23)CC1 | 1.01 µM (active) |  |
| Cc1nc2nc(-c3ccc(F)cc3)cn2nc1C |  | 10.6 |
| O=C(c1ccc2c(c1)OCCO2)N1CCN(c2nc(-c3cccs3)nc3ccccc23)CC1 | 3.66 µM (active) |  |
| c1ccc2c(NCC3CCCO3)nc(N3CCOCC3)nc2c1 (centres undefined) |  | 6.26 |
| CCOc1ccc(N(CC(=O)Nc2ccc(C)cc2)S(=O)(=O)c2c(C)[nH]c(=O)[nH]c2=O)cc1 | 11.2 µM (active) |  |
| Cc1ccc(S(=O)(=O)N2CCN(c3nc(-c4cccnc4)nc4ccccc34)CC2)cc1 | 16.3 µM (active) |  |
